Measured values published in the supplement of paper PMC9262897, “Low-cost anti-mycobacterial drug discovery using engineered E. coli” (Nature Communications, 2022).
Where a name gives a salt, the structure may show the parent alone. ± gives the standard deviation of the averaged measurements.

What was measured:
Test in all cases: growth (OD600 after 10 h); higher = more growth (less inhibition)
[1] = test system: E. coli TESEC Alr+ wild-type control; details: compound 0.1 mM; raw OD600 reference: median of DMSO wells 0.241, cell-free background 0.041
Description: (§1)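 TESEC Mtb Alr E. coli, or the Alr+ wild-type control, in 384-well plates with Prestwick library compounds at 0.1 mM and 1% DMSO, across arabinose induction levels of 1E3 to 1E7 nM. Growth is read as OD600 after 10 h at 37 °C in triplicate biological replicates.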

E. coli TESEC Mtb Alr [2] = details: compound 0.1 mM
Description: as §1

E. coli TESEC Mtb Asd = details: compound 0.1 mM
Description: (§2)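 TESEC E. coli strains in which the native enzyme is deleted and replaced by arabinose-inducible Mtb Asd, DapB, CysH or TrpD, each grown in its selective medium. Strains were screened against the Prestwick library at 0.1 mM and 1% DMSO in 384-well format at low and high arabinose induction. Growth is read as OD600 after 10 h in triplicate.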

E. coli TESEC Mtb DapB = details: compound 0.1 mM
Description: as §2

[3] = test system: E. coli TESEC Alr+ wild-type control; details: compound 0.1 mM; raw OD600 reference: median of DMSO wells 0.49, cell-free background 0.052
Description: (§3)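 TESEC Mtb Alr E. coli (ΔaraC ΔtolC ΔentC Δalr ΔdadX, arabinose-inducible Mtb Alr) or the Alr+ wild-type control strain, grown in defined M9-fructose medium without D-alanine in 96-well plates with Prestwick library compounds at 0.1 mM and 1% DMSO. Low Alr induction is 0.1 µM arabinose and high induction is 10 mM arabinose.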

E. coli TESEC Mtb Alr [4] = details: compound 0.1 mM; remark: listed apart in the source
Description: as §3

[5] = arabinose 1000 nM, raw OD600 reference: median of DMSO wells 0.294, cell-free background 0.041
[6] = arabinose 10000 nM, raw OD600 reference: median of DMSO wells 0.264, cell-free background 0.041
[7] = arabinose 100000 nM, raw OD600 reference: median of DMSO wells 0.201, cell-free background 0.041
[8] = arabinose 1000000 nM, raw OD600 reference: median of DMSO wells 0.193, cell-free background 0.041
[9] = arabinose 10000000 nM, raw OD600 reference: median of DMSO wells 0.146, cell-free background 0.041
[10] = arabinose induction (level): High, raw OD600 reference: median of DMSO wells 0.331, cell-free background 0.041
[11] = arabinose induction (level): Low, raw OD600 reference: median of DMSO wells 0.417, cell-free background 0.041
[12] = arabinose induction (level): High, raw OD600 reference: median of DMSO wells […], cell-free background 0.041
[13] = arabinose induction (level): Low, raw OD600 reference: median of DMSO wells 0.227, cell-free background 0.041
[14] = arabinose 100 nM, raw OD600 reference: median of DMSO wells 0.413, cell-free background 0.052
[15] = arabinose 10000000 nM, raw OD600 reference: median of DMSO wells […], cell-free background 0.052

What does the source list for `CN1CCN(C(c2ccccc2)c2ccccc2)CC1` [Cyclizine hydrochloride]?
growth [1]: 0.216 ± 0.0082; growth (E. coli TESEC Mtb Alr [2]; [5]): 0.278 ± 0.011; growth (E. coli TESEC Mtb Alr [2]; [6]): 0.256 ± 0.0077; growth (E. coli TESEC Mtb Alr [2]; [7]): 0.188 ± 0.025; growth (E. coli TESEC Mtb Alr [2]; [8]): 0.142 ± 0.013; growth (E. coli TESEC Mtb Alr [2]; [9]): 0.142 ± 0.0021; growth (E. coli TESEC Mtb Asd; [10]): 0.173 ± 0.0089; growth (E. coli TESEC Mtb Asd; [11]): 0.31 ± 0.039; growth (E. coli TESEC Mtb DapB; [12]): 0.168 ± 0.0017; growth (E. coli TESEC Mtb DapB; [13]): 0.196 ± 0.0017; growth [3]: 0.602 ± 0.088; growth (E. coli TESEC Mtb Alr [4]; [14]): 0.41 ± 0.011; growth (E. coli TESEC Mtb Alr [4]; [15]): 0.325 ± 0.0044

What does the source list for `N=C(N)NCC1COC2(CCCCC2)O1` (stereo unspecified) [Guanadrel sulfate]?
growth [1]: 0.241 ± 0.0075; growth (E. coli TESEC Mtb Alr [2]; [5]): 0.296 ± 0.0091; growth (E. coli TESEC Mtb Alr [2]; [6]): 0.258 ± 0.0067; growth (E. coli TESEC Mtb Alr [2]; [7]): 0.204 ± 0.017; growth (E. coli TESEC Mtb Alr [2]; [8]): 0.183 ± 0.0022; growth (E. coli TESEC Mtb Alr [2]; [9]): 0.138 ± 0.0046; growth (E. coli TESEC Mtb Asd; [10]): 0.363 ± 0.079; growth (E. coli TESEC Mtb Asd; [11]): 0.368 ± 0.036; growth (E. coli TESEC Mtb DapB; [12]): 0.22 ± 0.023; growth (E. coli TESEC Mtb DapB; [13]): 0.227 ± 0.039; growth [3]: 0.635 ± 0.012; growth (E. coli TESEC Mtb Alr [4]; [14]): 0.406 ± 0.013; growth (E. coli TESEC Mtb Alr [4]; [15]): 0.324 ± 0.012

Which growth [1] does the source give for `CCC[C@H](N[C@@H](C)C(=O)N1[C@H](C(=O)O)C[C@@H]2CCCC[C@@H]21)C(=O)OCC` [Perindopril] here?
Its growth is 0.252 ± 0.01.

What about the growth (E. coli TESEC Mtb Alr [2]; [5]) of the same compound?
Its growth is 0.309 ± 0.0092.

What about the growth (E. coli TESEC Mtb Alr [2]; [6]) of the same compound?
The growth was 0.286 ± 0.0037.

And the growth (E. coli TESEC Mtb Alr [2]; [7])?
The growth was 0.208 ± 0.016.

What about the growth (E. coli TESEC Mtb Alr [2]; [8]) of the same compound?
Its growth is 0.198 ± 0.024.

What about the growth (E. coli TESEC Mtb Alr [2]; [9]) of the same compound?
The growth was 0.149 ± 0.0041.

And the growth (E. coli TESEC Mtb Asd; [10])?
The growth was 0.225 ± 0.016.

What about the growth (E. coli TESEC Mtb Asd; [11]) of the same compound?
The growth was 0.392 ± 0.033.

What about the growth (E. coli TESEC Mtb DapB; [12]) of the same compound?
The growth was 0.198 ± 0.01.

What about the growth (E. coli TESEC Mtb DapB; [13]) of the same compound?
The growth was 0.239 ± 0.041.

And the growth [3]?
Its growth is 0.555 ± 0.1.

And the growth (E. coli TESEC Mtb Alr [4]; [14])?
Its growth is 0.431 ± 0.0091.

And the growth (E. coli TESEC Mtb Alr [4]; [15])?
The growth was 0.325 ± 0.0072.

Which growth [1] does the source give for `Clc1ccc(C(c2ccccc2Cl)C(Cl)Cl)cc1` (stereo unspecified) [Mitotane] here?
Its growth is 0.224 ± 0.0027.

And the growth (E. coli TESEC Mtb Alr [2]; [5])?
Its growth is 0.215 ± 0.017.

What about the growth (E. coli TESEC Mtb Alr [2]; [6]) of the same compound?
The growth was 0.224 ± 0.01.

What about the growth (E. coli TESEC Mtb Alr [2]; [7]) of the same compound?
The growth was 0.183 ± 0.012.

What about the growth (E. coli TESEC Mtb Alr [2]; [8]) of the same compound?
The growth was 0.0935 ± 0.018.

What about the growth (E. coli TESEC Mtb Alr [2]; [9]) of the same compound?
The growth was 0.133 ± 0.013.

What about the growth (E. coli TESEC Mtb Asd; [10]) of the same compound?
Its growth is 0.213 ± 0.018.

What about the growth (E. coli TESEC Mtb Asd; [11]) of the same compound?
Its growth is 0.204 ± 0.018.

And the growth (E. coli TESEC Mtb DapB; [12])?
Its growth is 0.208 ± 0.0072.

What about the growth (E. coli TESEC Mtb DapB; [13]) of the same compound?
Its growth is 0.224 ± 0.033.

What about the growth [3] of the same compound?
The growth was 0.403 ± 0.0086.

What about the growth (E. coli TESEC Mtb Alr [4]; [14]) of the same compound?
Its growth is 0.38 ± 0.011.

What about the growth (E. coli TESEC Mtb Alr [4]; [15]) of the same compound?
The growth was 0.0729 ± 0.0022.

Which growth [1] does the source give for `OCCN1CCN(CCCN2c3ccccc3Sc3ccc(C(F)(F)F)cc32)CC1` [Fluphenazine dihydrochloride] here?
The growth was 0.0421 ± 0.0038.

What about the growth (E. coli TESEC Mtb Alr [2]; [5]) of the same compound?
Its growth is 0.041 ± 0.0026.

And the growth (E. coli TESEC Mtb Alr [2]; [6])?
Its growth is 0.0391.

And the growth (E. coli TESEC Mtb Alr [2]; [7])?
The growth was 0.03987 ± 0.00021.

What about the growth (E. coli TESEC Mtb Alr [2]; [8]) of the same compound?
Its growth is 0.03867 ± 0.00012.

What about the growth (E. coli TESEC Mtb Alr [2]; [9]) of the same compound?
The growth was 0.0405 ± 0.00052.

And the growth (E. coli TESEC Mtb Asd; [10])?
Its growth is 0.0496 ± 0.00091.

What about the growth (E. coli TESEC Mtb Asd; [11]) of the same compound?
Its growth is 0.0515 ± 0.0021.

What about the growth (E. coli TESEC Mtb DapB; [12]) of the same compound?
Its growth is 0.0483 ± 0.00055.

What about the growth (E. coli TESEC Mtb DapB; [13]) of the same compound?
The growth was 0.15 ± 0.1.

What about the growth [3] of the same compound?
Its growth is 0.04827 ± 0.00025.

What about the growth (E. coli TESEC Mtb Alr [4]; [14]) of the same compound?
Its growth is 0.286 ± 0.21.

What about the growth (E. coli TESEC Mtb Alr [4]; [15]) of the same compound?
The growth was 0.0529 ± 0.00081.

For `COc1c(N2C[C@@H]3CCCN[C@@H]3C2)c(F)cc2c(=O)c(C(=O)O)cn(C3CC3)c12` [Moxifloxacin], which growth [1] is on record?
The growth was 0.04227 ± 0.00025.

And the growth (E. coli TESEC Mtb Alr [2]; [5])?
Its growth is 0.04077 ± 0.00035.

What about the growth (E. coli TESEC Mtb Alr [2]; [6]) of the same compound?
Its growth is 0.0401 ± 0.0003.

What about the growth (E. coli TESEC Mtb Alr [2]; [7]) of the same compound?
The growth was 0.0415 ± 0.0005.

What about the growth (E. coli TESEC Mtb Alr [2]; [8]) of the same compound?
The growth was 0.04013 ± 0.00012.

And the growth (E. coli TESEC Mtb Alr [2]; [9])?
The growth was 0.0446 ± 0.0054.

What about the growth (E. coli TESEC Mtb Asd; [10]) of the same compound?
Its growth is 0.0511 ± 0.0029.

And the growth (E. coli TESEC Mtb Asd; [11])?
Its growth is 0.052 ± 0.0016.

What about the growth (E. coli TESEC Mtb DapB; [12]) of the same compound?
Its growth is 0.04903 ± 0.00038.

And the growth (E. coli TESEC Mtb DapB; [13])?
Its growth is 0.04933 ± 0.00035.

And the growth [3]?
The growth was 0.0539 ± 0.0014.

And the growth (E. coli TESEC Mtb Alr [4]; [14])?
Its growth is 0.05287 ± 0.00031.

And the growth (E. coli TESEC Mtb Alr [4]; [15])?
Its growth is 0.0516 ± 0.0013.

With `CCOC1O[C@H]([C@@H](COCc2ccccc2)OCc2ccccc2)[C@H](OCc2ccccc2)[C@H]1O` (stereo partly specified) [Tribenoside] as the compound, how does the growth [1] read?
Its growth is 0.23 ± 0.005.

And the growth (E. coli TESEC Mtb Alr [2]; [5])?
Its growth is 0.29 ± 0.008.

And the growth (E. coli TESEC Mtb Alr [2]; [6])?
Its growth is 0.255 ± 0.015.

And the growth (E. coli TESEC Mtb Alr [2]; [7])?
Its growth is 0.148 ± 0.0075.

What about the growth (E. coli TESEC Mtb Alr [2]; [8]) of the same compound?
Its growth is 0.0915 ± 0.0035.

And the growth (E. coli TESEC Mtb Alr [2]; [9])?
The growth was 0.154 ± 0.0022.

What about the growth (E. coli TESEC Mtb Asd; [10]) of the same compound?
The growth was 0.214 ± 0.023.

And the growth (E. coli TESEC Mtb Asd; [11])?
Its growth is 0.199 ± 0.015.

What about the growth (E. coli TESEC Mtb DapB; [12]) of the same compound?
The growth was 0.155 ± 0.0039.

What about the growth (E. coli TESEC Mtb DapB; [13]) of the same compound?
Its growth is 0.155 ± 0.016.

And the growth [3]?
The growth was 0.374 ± 0.015.

And the growth (E. coli TESEC Mtb Alr [4]; [14])?
The growth was 0.378 ± 0.0058.

What about the growth (E. coli TESEC Mtb Alr [4]; [15]) of the same compound?
Its growth is 0.0944 ± 0.017.
